Records with an inconclusive call do not appear. Activity calls are given as the source filed them. Unless noted, calls follow the shape of the full dose curve.
Experiments:
[1] = Nuclear factor erythroid 2-related factor 2/antioxidant responsive element (Nrf2/ARE) small molecule agonists: qHTS cell viability counter screen in human keratinocytes (AID 1919968; active = well fitted curve in the direction sought with a large enough effect in the repeat runs; an effect the other way counts as inactive or inconclusive; also: nearly all actives have a fitted effect of over 55% in size; also: potency is read from the fitted curve at half-maximal effect)
How it was run: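 KeratinoSens cells (HaCaT keratinocytes stably carrying an ARE-luciferase reporter) were seeded at 1,500 cells/well and rested 5 h at 37 C/5% CO2. They were then exposed to compounds in DMSO for 23 h. Viability was read by CellTiter-Fluor fluorescence after 1 h.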

[2] = Nuclear factor erythroid 2-related factor 2/antioxidant responsive element (Nrf2/ARE) small molecule agonists: luciferase reporter gene qHTS assay in human keratinocytes (AID 1919969); also: nearly all actives have a fitted effect of over 35% in size
[3] = target: Gonadotropin-releasing hormone receptor (Homo sapiens) (UniProt P30968); assay: Human gonadotropin-releasing hormone receptor (GnRHR) small molecule agonists, calcium flux assay in GnRHR-HEK293 cells (AID 1920063); also: nearly all actives have a fitted effect of over 35% in size; also: potency is read from the fitted curve at half-maximal effect
Sequence of Gonadotropin-releasing hormone receptor (Homo sapiens) (P30968 whole entry, looked up): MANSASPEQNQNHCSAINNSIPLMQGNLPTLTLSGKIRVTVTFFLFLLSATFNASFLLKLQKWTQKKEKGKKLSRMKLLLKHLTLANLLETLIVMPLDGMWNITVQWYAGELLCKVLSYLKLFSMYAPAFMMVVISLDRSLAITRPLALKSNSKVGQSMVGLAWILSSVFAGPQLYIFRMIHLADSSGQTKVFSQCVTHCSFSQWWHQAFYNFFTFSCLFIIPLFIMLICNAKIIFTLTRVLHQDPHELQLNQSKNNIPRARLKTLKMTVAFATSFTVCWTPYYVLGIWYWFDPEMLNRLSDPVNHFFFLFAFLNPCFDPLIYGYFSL
How it was run: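 HEK293 cells stably expressing human GnRHR were plated 18 h at 37 °C, loaded with calcium dye 1 h at 37 °C, then given compound in agonist mode; fluorescence (Ex/Em 480/540) read kinetically for 3 min at 1 s intervals.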

[4] = target: KiSS-1 receptor (Homo sapiens) (UniProt Q969F8); assay: Human kisspeptin (KISS1R) small molecule agonists, calcium flux assay in KISS1R-HEK293 cells (AID 1920064; active = well fitted curve in the direction sought with a large enough effect in the repeat runs; an effect the other way counts as inactive or inconclusive)
Sequence of KiSS-1 receptor (Homo sapiens) (Q969F8 whole entry, looked up): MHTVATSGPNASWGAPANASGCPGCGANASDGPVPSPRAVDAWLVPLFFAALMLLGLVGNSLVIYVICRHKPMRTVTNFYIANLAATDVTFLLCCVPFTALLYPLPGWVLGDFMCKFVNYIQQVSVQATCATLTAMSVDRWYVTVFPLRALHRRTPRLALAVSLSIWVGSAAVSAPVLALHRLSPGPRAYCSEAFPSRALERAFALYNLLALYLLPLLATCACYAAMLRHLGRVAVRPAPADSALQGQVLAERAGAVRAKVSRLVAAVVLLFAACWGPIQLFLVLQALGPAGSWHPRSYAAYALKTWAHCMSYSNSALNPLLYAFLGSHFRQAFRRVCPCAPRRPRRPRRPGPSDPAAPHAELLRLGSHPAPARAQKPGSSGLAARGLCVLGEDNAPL
How it was run: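 HEK293 cells stably expressing human KISS1R were plated 18 h at 37 °C, loaded with calcium dye for 1 h at 37 °C, then given compound by pin tool. Fluorescence (Ex/Em 480/540) was read kinetically for 3 min.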

[5] = G protein-coupled receptor (GPCR) small molecule agonists, calcium flux assay: HEK293 wild type cell line counter screen (AID 1920065)
How it was run: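 Cells were plated and cultured 18 h at 37 C/5% CO2, then loaded with calcium dye for 1 h at 37 C. Compounds in DMSO were pin-transferred in agonist mode, and fluorescence (Ex/Em 480/540) was read kinetically for 3 min at 1 s intervals.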

[6] = p53 small molecule agonists, cell-based qHTS assay with human liver microsomes: qHTS cell viability counter screen (AID 1963579); also: nearly all actives have a fitted effect of over 45% in size
How it was run: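 Tox21 library compounds, delivered from DMSO stocks, were tested on p53RE-bla cells together with 0.5 mg/mL human liver microsomes and 0.5 mg/mL NADPH (final) over 16 h at 37 C; CellTiter-Glo luminescence served as the cytotoxicity measure.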

[7] = p53 small molecule agonists, cell-based qHTS assay with rat liver microsomes: qHTS cell viability counter screen (AID 1963580); also: nearly all actives have a fitted effect of over 45% in size
How it was run: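 Viability is assessed in parallel with the p53 reporter read: HCT-116 p53RE-bla cells receive compounds plus rat microsomes and NADPH (0.5 mg/mL final apiece), incubate 16 h at 37 C, and then CellTiter-Glo luminescence is recorded.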

[8] = p53 small molecule agonists, cell-based qHTS assay (AID 1963582; active = well fitted activation curve with a large enough effect in the signal ratio in the repeat runs, not every such curve was filed as active; the % refers to the signal ratio)
How it was run: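 p53RE-bla beta-lactamase reporter cells rested 5 h at 37 C/5% CO2, then received compounds in DMSO by pin transfer and were incubated 16 h at 37 C. LiveBLAzer B/G FRET substrate was loaded for 2 h at room temperature before fluorescence reading.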

[9] = target: 5-hydroxytryptamine receptor 2A (Homo sapiens) (UniProt P28223); assay: 5-hydroxytryptamine receptor 2A (HTR2A) small molecule antagonists, cell-based qHTS assay (AID 1963586); also: nearly all actives have a fitted effect of over 45% in size
Sequence of 5-hydroxytryptamine receptor 2A (Homo sapiens) (P28223 whole entry, looked up): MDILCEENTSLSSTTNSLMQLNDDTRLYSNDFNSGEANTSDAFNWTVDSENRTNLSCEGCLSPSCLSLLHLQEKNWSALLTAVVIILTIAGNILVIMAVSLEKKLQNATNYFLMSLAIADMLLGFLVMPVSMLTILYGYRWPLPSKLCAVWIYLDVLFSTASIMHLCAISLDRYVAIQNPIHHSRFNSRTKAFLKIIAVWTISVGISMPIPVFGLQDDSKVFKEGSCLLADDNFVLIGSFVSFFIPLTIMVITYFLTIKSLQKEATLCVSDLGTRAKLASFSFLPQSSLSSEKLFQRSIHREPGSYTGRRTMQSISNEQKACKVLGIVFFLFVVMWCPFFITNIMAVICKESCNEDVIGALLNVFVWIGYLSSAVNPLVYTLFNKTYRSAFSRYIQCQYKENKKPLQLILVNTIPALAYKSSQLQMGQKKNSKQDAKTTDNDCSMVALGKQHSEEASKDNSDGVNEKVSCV
How it was run: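 Antagonist-mode intracellular calcium assay: DOI (4 nM) added after 5 min compound pre-incubation at room temperature to dye-loaded HTR2A-CHO cells. Fluorescence followed for 3 min, sampled every second.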

[10] = target: 5-hydroxytryptamine receptor 2A (Homo sapiens) (UniProt P28223); assay: 5-hydroxytryptamine receptor 2A (HTR2A) small molecule agonists, cell-based qHTS assay (AID 1963587); also: nearly all actives have a fitted effect of over 30% in size
How it was run: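 CHO cells stably expressing human HTR2A, plated 18 h, loaded with calcium dye 1 h at 37 C. Agonist mode: compounds added and intracellular calcium fluorescence recorded kinetically for 2 min at 1 sec intervals.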

[11] = target: Muscarinic acetylcholine receptor M1 (Homo sapiens) (UniProt P11229); assay: Cholinergic receptor muscarinic 1 (CHRM1) small molecule agonists, cell-based qHTS assay (AID 1963589); also: nearly all actives have a fitted effect of over 35% in size
Sequence of Muscarinic acetylcholine receptor M1 (Homo sapiens) (P11229 whole entry, looked up): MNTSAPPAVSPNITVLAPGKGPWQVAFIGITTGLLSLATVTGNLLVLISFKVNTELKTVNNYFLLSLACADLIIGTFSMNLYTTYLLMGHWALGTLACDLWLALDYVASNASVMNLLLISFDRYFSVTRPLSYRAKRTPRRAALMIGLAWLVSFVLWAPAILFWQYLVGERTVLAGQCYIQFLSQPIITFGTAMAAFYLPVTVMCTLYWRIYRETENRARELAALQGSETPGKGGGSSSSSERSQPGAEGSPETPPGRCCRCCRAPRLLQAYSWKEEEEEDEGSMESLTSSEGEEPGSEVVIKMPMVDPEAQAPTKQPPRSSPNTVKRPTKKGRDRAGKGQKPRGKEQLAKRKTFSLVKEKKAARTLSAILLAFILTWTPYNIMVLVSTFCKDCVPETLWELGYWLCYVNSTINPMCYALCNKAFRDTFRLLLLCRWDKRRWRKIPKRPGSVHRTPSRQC
How it was run: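 CHO cells stably expressing human CHRM1, seeded 18 h at 37 C/5% CO2, dye-loaded 1 h at 37 C, then given compound in agonist mode; intracellular calcium fluorescence read kinetically at 1 s intervals. Fifteen concentrations, three independent runs.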

[12] = cAMP Responsive Elements (CRE) small molecule agonists, cell-based qHTS assay (AID 1963590)
How it was run: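 CRE-bla HEK 293T cells in DMEM with 10% dialyzed FBS, NEAA, pyruvate and 25 mM HEPES were plated 18 h at 37 C/5% CO2, then exposed to compounds in DMSO for 3 h before LiveBLAzer B/G FRET substrate addition.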

[13] = cAMP Responsive Elements (CRE) small molecule antagonists, cell-based qHTS assay (AID 1963591; active = well fitted inhibition curve with a large enough effect in the signal ratio in the repeat runs, not every such curve was filed as active; the % refers to the signal ratio)
How it was run: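 CRE-bla HEK293T cells were plated 18 h at 37 °C/5% CO2, pinned with compound in DMSO, then stimulated with NKH477 at 0.25 uM final for 3 h. LiveBLAzer B/G FRET substrate was added and plates incubated 2 h at room temperature.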

[14] = target: Beta-2 adrenergic receptor (Homo sapiens) (UniProt P07550); assay: Adrenergic beta2 receptor (ADRB2) small molecule antagonists, cell-based qHTS assay (AID 1963592); also: series mostly up to about 92 µM; nearly all actives have a fitted effect of over 50% in size
Sequence of Beta-2 adrenergic receptor (Homo sapiens) (P07550 whole entry, looked up): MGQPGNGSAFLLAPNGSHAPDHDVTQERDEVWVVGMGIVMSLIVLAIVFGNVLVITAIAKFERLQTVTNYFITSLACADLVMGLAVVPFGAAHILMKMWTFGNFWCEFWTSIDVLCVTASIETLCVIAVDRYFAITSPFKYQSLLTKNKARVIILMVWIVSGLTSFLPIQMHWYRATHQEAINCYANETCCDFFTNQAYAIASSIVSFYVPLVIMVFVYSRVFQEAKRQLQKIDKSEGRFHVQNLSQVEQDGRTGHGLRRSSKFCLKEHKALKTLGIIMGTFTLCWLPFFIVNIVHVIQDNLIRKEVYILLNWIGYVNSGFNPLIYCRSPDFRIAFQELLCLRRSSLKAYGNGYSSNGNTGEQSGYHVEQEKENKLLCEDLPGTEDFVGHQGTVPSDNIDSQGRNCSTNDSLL
How it was run: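 Cells (CHO, stable ADRB2 overexpression) incubated 18-20hr at 37C; compounds added from DMSO; agonist mix (1nM isoproterenol, 100uM IBMX, 25uM Ro-20-1724) added; 0.5hr RT; d2-cAMP and anti-cAMP-cryptate added; 1hr RT; 665/615 nm read.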

[15] = target: D(2) dopamine receptor (Homo sapiens) (UniProt P14416); assay: Dopamine D2 receptor (DRD2) small molecule agonists, cell-based qHTS assay (AID 1963594); also: nearly all actives have a fitted effect of over 35% in size; also: potency is read from the fitted curve at half-maximal effect
Sequence of D(2) dopamine receptor (Homo sapiens) (P14416 whole entry, looked up): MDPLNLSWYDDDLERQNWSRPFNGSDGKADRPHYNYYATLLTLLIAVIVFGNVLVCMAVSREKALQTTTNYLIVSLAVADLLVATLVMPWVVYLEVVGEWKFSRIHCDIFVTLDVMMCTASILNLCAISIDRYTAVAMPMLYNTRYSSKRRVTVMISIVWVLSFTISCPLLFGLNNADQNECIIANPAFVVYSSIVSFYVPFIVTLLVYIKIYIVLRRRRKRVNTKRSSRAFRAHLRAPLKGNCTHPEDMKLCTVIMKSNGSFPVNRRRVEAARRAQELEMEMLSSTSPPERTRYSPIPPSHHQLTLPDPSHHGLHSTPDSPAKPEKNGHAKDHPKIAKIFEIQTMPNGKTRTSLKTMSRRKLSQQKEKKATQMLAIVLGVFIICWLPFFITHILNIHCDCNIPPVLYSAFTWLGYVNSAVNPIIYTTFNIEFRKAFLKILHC
How it was run: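 HEK293 cells stably expressing human DRD2, pre-treated with PDE inhibitor Ro20-1724 (0.1 mM final) and compound 10 min at room temperature, then stimulated with NKH477 (200nM […]) for 30 min. cAMP read by HTRF (665/620 nm).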

[16] = target: D(2) dopamine receptor (Homo sapiens) (UniProt P14416); assay: Dopamine D2 receptor (DRD2) small molecule antagonists, cell-based qHTS assay (AID 1963595; active = well fitted inhibition curve with a large enough effect in the signal ratio in the repeat runs, with a control signal flat; the % refers to the signal ratio)
How it was run: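 HTRF cAMP read-out at 665 and 620 nm emission (340 nm excitation). Antagonist mode: compounds were tested against 12 nM quinpirole in DRD2-HEK293 cells, with 200 nM NKH477 raising cAMP and 0.1 mM Ro20-1724 blocking its breakdown.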

[17] = p53 small molecule agonists, cell-based qHTS assay: qHTS cell viability counter screen (AID 1963581); also: nearly all actives have a fitted effect of over 45% in size
How it was run: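 p53RE-bla HCT-116 cells were exposed to compounds for 16 h at 37 C; after the beta-lactamase FRET read in the same wells, CellTiter-Glo was added and luminescence (intracellular ATP) read after 30 min at room temperature.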

[18] = target: Muscarinic acetylcholine receptor M1 (Homo sapiens) (UniProt P11229); assay: Cholinergic receptor muscarinic 1 (CHRM1) small molecule antagonists, cell-based qHTS assay (AID 1963588); also: nearly all actives have a fitted effect of over 40% in size; also: potency is read from the fitted curve at half-maximal effect
How it was run: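 CHRM1-CHO calcium-flux assay, antagonist mode. Cells were seeded 18 h, dye-loaded 1 h at 37 C and given compound for 5 min at RT, then acetylcholine was added at 50nM. FDSS fluorescence was read 3 min; 15 concentrations, three runs.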

[19] = target: Beta-2 adrenergic receptor (Homo sapiens) (UniProt P07550); assay: Adrenergic beta2 receptor (ADRB2) small molecule agonists, cell-based qHTS assay (AID 1963593);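 also: CHO cells stably overexpressing human ADRB2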
How it was run: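 CHO cells stably over-expressing ADRB2 were plated overnight at 37C, then dosed with compounds plus a stimulation mix containing 100uM IBMX and 25uM Ro-20-1724 for 0.5hr at room temperature. cAMP was measured by HTRF competition, 1hr.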
% is scaled to controls: 0 for no effect and ±100 for the full control effect.

CCOc1ccc(O)cc1
inactive: Potency [1] | Potency [2] | Potency [3] | Potency [4] | Potency [5] | Potency [6] | Potency [7] | Potency [8] | Potency [9] | Potency [10] | Potency [11] | Potency [12] | Potency [13] | Potency [14] | Potency [15] | Potency [16]

COC(=O)CCS
inactive: Potency [1] | Potency [2] | Potency [3] | Potency [4] | Potency [5] | Potency [6] | Potency [7] | Potency [17] | Potency [18] | Potency [11] | Potency [12] | Potency [13] | Potency [14] | Potency [15] | Potency [16]

O=C(N[C@@H](c1ccccc1)[C@@H]1CCCCN1)c1cccc(C(F)(F)F)c1Cl
active: Potency [1] 43.3 µM | Potency [3] 38.9 µM
inactive: Potency [2] | Potency [4] | Potency [5] | Potency [6] | Potency [7] | Potency [17] | Potency [18] | Potency [11] | Potency [14] | Potency [15] | Potency [16]

CC(C)(CO)C(O)C(=O)NCCCO (stereo not drawn)
inactive: Potency [1] | Potency [2] | Potency [3] | Potency [4] | Potency [5] | Potency [6] | Potency [7] | Potency [17] | Potency [12] | Potency [13] | Potency [14] | Potency [15] | Potency [16]

NC(=O)c1c(Cl)cccc1Cl
inactive: Potency [1] | Potency [2] | Potency [3] | Potency [4] | Potency [5] | Potency [6] | Potency [7] | Potency [9] | Potency [10] | Potency [18] | Potency [11] | Potency [12] | Potency [13] | Potency [14] | Potency [19] | Potency [15] | Potency [16]

OC[C@H]1O[C@@H]2O[C@H]3[C@H](O)[C@@H](O)[C@@H](O[C@H]4[C@H](O)[C@@H](O)[C@@H](O[C@H]5[C@H](O)[C@@H](O)[C@@H](O[C@H]6[C@H](O)[C@@H](O)[C@@H](O[C@H]7[C@H](O)[C@@H](O)[C@@H](O[C@H]8[C@H](O)[C@@H](O)[C@@H](O[C@H]9[C@H](O)[C@@H](O)[C@@H](O[C@H]1[C@H](O)[C@H]2O)O[C@@H]9CO)O[C@@H]8CO)O[C@@H]7CO)O[C@@H]6CO)O[C@@H]5CO)O[C@@H]4CO)O[C@@H]3CO
inactive: Potency [1] | Potency [2] | Potency [3] | Potency [4] | Potency [5] | Potency [6] | Potency [7] | Potency [9] | Potency [10] | Potency [18] | Potency [11] | Potency [12] | Potency [13] | Potency [14] | Potency [19] | Potency [15] | Potency [16]

CO/N=C(/C(=O)N[C@@H]1C(=O)N2C(C(=O)[O-])=C(C[n+]3ccn4ncccc43)CS[C@H]12)c1nsc(N)n1
inactive: Potency [1] | Potency [2] | Potency [3] | Potency [4] | Potency [5] | Potency [6] | Potency [7] | Potency [9] | Potency [10] | Potency [18] | Potency [11] | Potency [12] | Potency [13] | Potency [14] | Potency [15]

CC1=C(CC(=O)O)c2cc(F)ccc2/C1=C\c1ccc(S(C)(=O)=O)cc1
inactive: Potency [1] | Potency [2] | Potency [3] | Potency [4] | Potency [5] | Potency [6] | Potency [7] | Potency [17] | Potency [14] | Potency [15]

O=C1CCCCCO1
inactive: Potency [1] | Potency [2] | Potency [3] | Potency [4] | Potency [5] | Potency [6] | Potency [7] | Potency [9] | Potency [10] | Potency [18] | Potency [11] | Potency [12] | Potency [13] | Potency [14] | Potency [15] | Potency [16]

CN1C(C(=O)Nc2ccccn2)=C(O)c2sccc2S1(=O)=O
inactive: Potency [1] | Potency [2] | Potency [3] | Potency [4] | Potency [5] | Potency [6] | Potency [7] | Potency [17] | Potency [12] | Potency [14] | Potency [19] | Potency [15] | Potency [16]

CC(CSC(=O)c1ccccc1)C(=O)N1C[C@@H](Sc2ccccc2)C[C@H]1C(=O)O (stereo partly drawn)
inactive: activity change, negative = cytotoxicity [1] -6.69% [at 19 µM] | activity, positive = activation [2] -3.94% [at 19 µM] | activity change [3] -1.85% [at 11.8 µM, stronger effect = higher value] | activation [4] -0.676% [at 15.8 µM] | activation [5] 0.566% [at 11.8 µM] | activity change, negative = cytotoxicity [6] -12.9% [at 13.5 µM] | activity change, negative = cytotoxicity [7] -5.44% [at 13.5 µM] | activity change, negative = cytotoxicity [17] 14.1% [at 13.5 µM] | activity, negative = inhibition [18] 17.6% [at 12.6 µM] | activation [11] -0.159% [at 15.8 µM] | activation [12] -1.82% [at 19 µM] | activity change, negative = inhibition [14] 10.2% [at 19 µM]

CCCCCCCCNC
inactive: Potency [1] | Potency [2] | Potency [3] | Potency [4] | Potency [5] | Potency [6] | Potency [7] | Potency [9] | Potency [10] | Potency [18] | Potency [11] | Potency [12] | Potency [13] | Potency [14] | Potency [15] | Potency [16]

CC[C@H](C)C(=O)O[C@H]1C[C@H](O)C=C2C=C[C@H](C)[C@H](CC[C@@H](O)C[C@@H](O)CC(=O)O)[C@H]21
active: Potency [15] 61.1 µM
inactive: Potency [1] | Potency [2] | Potency [3] | Potency [4] | Potency [5] | Potency [6] | Potency [7] | Potency [17] | Potency [12] | Potency [14] | Potency [19] | Potency [16]

Cc1c(F)c(N2CCNC(C)C2)cc2c1c(=O)c(C(=O)O)cn2C1CC1 (stereo not drawn)
inactive: Potency [1] | Potency [2] | Potency [3] | Potency [4] | Potency [5] | Potency [6] | Potency [7] | Potency [17] | Potency [14] | Potency [19] | Potency [15] | Potency [16]

Fc1ccc(C(c2ccc(F)cc2)N2CCNCC2)cc1
active: Potency [18] 2.9 µM
inactive: Potency [1] | Potency [2] | Potency [3] | Potency [4] | Potency [5] | Potency [6] | Potency [7] | Potency [8] | Potency [10] | Potency [12] | Potency [13] | Potency [14] | Potency [15] | Potency [16]
